According to ChEMBL document CHEMBL4513216, “Probing the Open Global Health Chemical Diversity Library for Multistage-Active Starting Points for Next-Generation Antimalarials” (ACS Infect Dis, 2020):
The campaign covered roughly 68,000 compounds. About 2,700 (4%) showed an effect of 50% or more. Many of the other results were omitted from the sample, so strong results are more common in it than they were.

Each compound was assayed on Plasmodium berghei (assay: Screen against P. berghei liver stage (PbLuc), transformed with Luciferase, at 2uM). Conditions: tested at 2 uM.
Assay type: functional, HepG2

Row | Structure (SMILES) | INHIBITION
1 | Cc1ccc(NC(=O)N2CC(C(=O)NC(C)C)C3(CCOCC3)C2)cc1 (stereo not drawn) | 33.65%
2 | Cc1noc(OCC(=O)N2CCCCC2C)n1 (stereo not drawn) | 50.32%
3 | Cc1cccc(-c2nc(C)nn2CC(=O)NC(C)C)c1 | -15.28%
4 | COc1ccc(C(=O)NC2CC2)c(OC2CCN(C(C)CO)CC2)c1 (stereo not drawn) | -8.53%
5 | CC(C)(C)n1cc(C(=O)N2CCN(Cc3cccnc3)CC2)cn1 | -3.57%
6 | COC1COC2(CCN(Cc3ccccc3C)CC2)C1 (stereo not drawn) | 27.65%
7 | CCN(CC1CCOC1)C(=O)NCc1nnc2n1CCCCC2 (stereo not drawn) | 7.24%
8 | Fc1ccc(-c2noc3c2CN(CC2CC2)CC3)cc1F | 21.49%
9 | O=C(c1cc2cc(I)ccc2[nH]1)N1CCC(Nc2cccnn2)CC1 | 39.72%
10 | Cc1nc(CC(=O)N2CCCC(n3ccnc3C(C)C)C2)cs1 (stereo not drawn) | 66.2%
11 | Cc1cc2c(=O)n3c(nc2s1)CCN(C(=O)c1nn(C)cc1Cl)CC3 | 26.56%
12 | O=S1(=O)NCC2(CCCN(Cc3ccccn3)C2)Oc2ncccc21 (stereo not drawn) | -30.35%
13 | NC(=O)NCC(=O)N1CCCC(c2nccn2Cc2ccncc2)C1 (stereo not drawn) | 16.1%
14 | CSCCC(NC(N)=O)C(=O)Nc1ccc(-n2cccn2)nc1 (stereo not drawn) | -0.41%
15 | CCn1nc(C)c2ncnc(N(C)C)c21 | -47.86%
16 | Cc1cnc(C(=O)N2CCN3C[C@H](OCc4cccnc4)C[C@H]3C2)cn1 | -35.38%
17 | CN1CC(=O)c2sc(NCCc3ccccc3)nc2C1 | -24.17%
18 | C=C(C)CNC1CCCN(Cc2noc(C3CC3)n2)C1 (stereo not drawn) | -36.58%
19 | COc1ccc(C(=O)N2CCCC2c2cnn(C)c2)cn1 (stereo not drawn) | 80.46%
20 | CCn1cc(C(=O)N2CCCC(c3nccs3)C2)cn1 (stereo not drawn) | 2.6%
21 | C[C@H](c1ccc(F)cc1)n1c(C2CCC2)n[nH]c1=O | 38.67%
22 | O=C(NCC(F)(F)F)c1ccncc1 | 8.22%
23 | Cn1nc(-c2cccs2)cc1[C@H]1CN2CC[C@H]1C[C@@H]2CNS(C)(=O)=O | 40.83%
24 | COCCNC(=O)[C@@]12CCO[C@@H]1CCN(Cc1cc(C)on1)C2 | 10.43%
25 | Cc1cc(-c2cnc(C3CC3)nc2CN(C)C(=O)c2ccccn2)on1 | 34.06%
26 | O=C(Cn1nc(C(F)(F)F)c(Br)c1C1CC1)N1CCOCC1 | 6.33%
27 | CC/C=C(/C)C(=O)NS(=O)(=O)c1ccc(C#N)cc1C(F)(F)F | 6.08%

Row | Structure (SMILES) | INHIBITION
28 | CN(C)c1ccc(CN(CCCn2ccnc2)Cc2c[nH]cn2)cc1 | 18.15%
29 | O=C(C1CC1)N1CCCC1C1CCN(Cc2ccccc2)CC1 (stereo not drawn) | 53.86%
30 | Cc1ccc(Oc2c(F)cccc2OC[C@@H](N)CC(C)C)cc1 | 16.01%
31 | O=C(Cc1ccc(O)c(F)c1)N1CCN(CC2CC2)[C@@H]2CS(=O)(=O)C[C@@H]21 | 30.42%
32 | O=C(CO)N1CCCC2(CCN(c3ccsc3)C2=O)C1 (stereo not drawn) | 55.21%
33 | COC(=O)CN1CCC(C(=O)c2cc(F)ccc2F)CC1 | 35.23%
34 | CC(C)(C)CCN1CCN(Cn2nccc2-c2cccnc2)CC1 | -15.83%
35 | CO[C@@H]1CO[C@@]2(CCCN(C(=O)C3CC=CC3)C2)C1 | -29.49%
36 | Cc1ccn2ncc(C(=O)N3CCCC(n4ccnc4C)C3)c2n1 (stereo not drawn) | 56.02%
37 | CN(C)c1cc2c(nn1)CCN(C(=O)c1cc3c(s1)CCC3)C2 | -7.96%
38 | CC(C)(C)c1ncc(C(=O)NCCSc2ccccn2)c(O)n1 | 68.02%
39 | CC(C)NS(=O)(=O)c1cc(C(=O)O)cc(-c2ccccc2CO)c1 | 76.6%
40 | O=C(CCN1CCOCC1)Nc1cccc(CNCc2ccsc2)c1 | 3.54%
41 | CS(=O)(=O)N1CC[C@]2(O)CCN(CCCC(=O)c3ccccc3)C[C@@H]2C1 | -30.08%
42 | O=C(c1cccc(CNS(=O)(=O)c2ccc(F)cc2)c1)N1CCCC1 | 51.94%
43 | CC(C)c1cc2c(s1)NC(c1ccccn1)NC2=O (stereo not drawn) | -23.17%
44 | COCC(=O)N1CCN(C(C)=O)C[C@@H]1C(=O)OC | 23.53%
45 | CCS(=O)(=O)c1cccc(C(=O)Nc2cccc3c2C(=O)N(C)C3=O)c1 | 13.01%
46 | COc1ccccc1OCCN1CCCC(c2cc(C(N)=O)[nH]n2)C1 (stereo not drawn) | 31.51%
47 | CC(C)c1noc(CS(=O)(=O)CC(=O)NCc2ccccc2)n1 | 66.33%
48 | CC(C)CC(=O)NCC(O)c1c(F)cccc1F (stereo not drawn) | 14.96%
49 | CCc1ncc2c(n1)CN(CC(=O)Nc1cccnc1)CC2 | -28.98%
50 | CCCSCC(=O)NCc1cccc(CN(C)CC)c1 | 15.56%
51 | Cn1nc2c(cc1=O)CN(Cc1nc(C(C)(C)C)no1)CC2 | 12.91%
52 | CN(C)CC(=O)N1Cc2nc(C(=O)NCc3ccccc3)oc2C1 | 16.4%
53 | CCS(=O)(=O)N1CCc2cc(C(=O)N(C)C)c(NCC3CC3)nc2CC1 | 27.08%
